From the supplement of paper PMC10849652
The full data set covers some 8,800 targets. This sample favours those with a hit. About 0.5% of all pairs of compound and target were hits. A number with no mark means an inactive call.

How the values were obtained:
Test in all cases: log2 fold change, soluble protein after heating vs DMSO (PISA); higher = thermal stabilisation; K562 lysate, 10 uM; active = over 0.2 and 3.5 SD of the protein, either way, in both replicates (recomputed)
erlotinib = compound: C#Cc1cccc(Nc2ncnc3cc(OCCOC)c(OCCOC)cc23)c1 [erlotinib]
In short: (§1)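 Soluble protein was defined as the supernatant remaining after 21,000xg for 90 min, following pooling of heated aliquots and adjustment to 0.5% NP-40 at 4°C. Before that, crude K562 extract at 1 mg/mL protein in PBS pH 7.4 with 1 mM MgCl2 was treated with 10 μM compound for 30 min and heated for 3 min across 48°C-58°C. Quantification used TMTpro 16plex LC-MS/MS with channel sums equalised, and values are log-two fold changes in thermal stability relative to solvent controls from duplicates.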

[1] = compound: C/C(=N\NC(=O)C1=CC(=CC=C1)S(=O)(=O)N2CCOCC2)/C3=C(C=CC(=C3)Cl)O
In short: as §1

[2] = compound: C1=CC(=CC=C1C2=NC3=C(N2)C=C(C=C3)C(=O)N)OC4=CC=C(C=C4)Cl
In short: as §1

[3] = compound: C1=CC2=C(C=CC(=C2)/C=C\3/C(=O)NC(=NCC4=CC=CS4)S3)N=C1
In short: as §1

[4] = compound: C1=CC2=NC=CN=C2C=C1/C=C/3\C(=O)NC(=O)S3
In short: as §1

[5] = compound: C1=CC=C(C=C1)C2=NC(=C(N2)C3=CC=NC=C3)C4=CC(=C(C=C4)Cl)O
In short: as §1

[6] = compound: C1=CC=C2C(=C1)C3=NNC4=CC=CC(=C43)C2=O
In short: as §1

[7] = compound: C1CCN(C1)C(=O)NC2=CC=CC(=C2)NC3=NC=C(C(=N3)NCCC4=CN=CN4)Br
In short: as §1

[8] = compound: C1CN(CCC1(CC2=CC=C(C=C2)Cl)N)C3=NC=NC4=C3C=CN4
In short: as §1

IRAK-1-4 Inhibitor I = compound: C1COCCN1CCN2C3=CC=CC=C3N=C2NC(=O)C4=CC(=CC=C4)[N+](=O)[O-] [IRAK-1-4 Inhibitor I]
In short: as §1

ibrutinib = compound: C=CC(=O)N1CCC[C@@H](n2nc(-c3ccc(Oc4ccccc4)cc3)c3c(N)ncnc32)C1 [ibrutinib]
In short: as §1

[9] = compound: CC(=O)c1cnc2ccc(-c3cc(Cl)c(O)c(Cl)c3)nc2c1N[C@H]1CC[C@H](CN(C)C)CC1
In short: as §1

ralimetinib = compound: CC(C)(C)Cn1c(N)nc2ccc(-c3[nH]c(C(C)(C)C)nc3-c3ccc(F)cc3)nc21 [ralimetinib]
In short: as §1

[10] = compound: CC(C)(O)CC(=O)NCCn1ccc2ncnc(Nc3ccc(Oc4cccc(C(F)(F)F)c4)c(Cl)c3)c21
In short: as §1

[11] = compound: CC(C)C1=C2N=C(C=C(N2N=C1)NCC3=CC=CC=C3)NCCCCCCN
In short: as §1

[12] = compound: CC1=C(C(CC(=O)N1)C2=CC=C(C=C2)C(F)(F)F)C(=O)NC3=C(C=C4C(=C3)C=NN4)F
In short: as §1

[13] = compound: CC1=C(C2=C(C=C1)C(=O)C3=CC=CC=C3N2CCCN)C
In short: as §1

[14] = compound: CC1=C(C=C(C=C1)NC(=O)C2=CC(=CC=C2)C(C)(C)C#N)NC3=CC4=C(C=C3)N=CN(C4=O)C
In short: as §1

[15] = compound: CC1=C(C=C(C=C1)NC(=O)C2=CC(=CC=C2)N(C)C)NC(=O)C3=CC=C(C=C3)O
In short: as §1

[16] = compound: CC1=CC=C(C=C1)SC2=C3C=C(SC3=CN=C2)C(=O)N
In short: as §1

UniProt Q99963, sequence (Q99963 whole entry, looked up): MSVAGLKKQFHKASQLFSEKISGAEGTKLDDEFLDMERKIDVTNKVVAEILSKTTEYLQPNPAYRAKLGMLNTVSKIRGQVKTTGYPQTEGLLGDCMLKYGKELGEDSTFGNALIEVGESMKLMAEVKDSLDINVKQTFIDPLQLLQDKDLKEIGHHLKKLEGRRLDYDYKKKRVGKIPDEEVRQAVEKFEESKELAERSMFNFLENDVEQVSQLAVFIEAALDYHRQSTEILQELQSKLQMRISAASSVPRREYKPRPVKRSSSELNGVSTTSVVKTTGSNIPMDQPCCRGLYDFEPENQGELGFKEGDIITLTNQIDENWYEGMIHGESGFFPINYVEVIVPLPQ
UniProt Q99961, sequence (Q99961 whole entry, looked up): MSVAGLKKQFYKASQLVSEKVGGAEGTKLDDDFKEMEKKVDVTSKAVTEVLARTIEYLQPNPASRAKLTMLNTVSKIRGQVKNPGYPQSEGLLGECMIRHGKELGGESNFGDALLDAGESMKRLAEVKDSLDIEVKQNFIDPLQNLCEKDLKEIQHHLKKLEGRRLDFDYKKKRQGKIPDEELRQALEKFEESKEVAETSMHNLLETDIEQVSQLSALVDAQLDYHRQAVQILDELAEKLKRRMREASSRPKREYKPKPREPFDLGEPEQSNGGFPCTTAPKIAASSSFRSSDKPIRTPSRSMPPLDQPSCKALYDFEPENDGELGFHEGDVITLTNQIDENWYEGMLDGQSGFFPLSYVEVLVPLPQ
UniProt P35270, sequence (P35270 whole entry, looked up): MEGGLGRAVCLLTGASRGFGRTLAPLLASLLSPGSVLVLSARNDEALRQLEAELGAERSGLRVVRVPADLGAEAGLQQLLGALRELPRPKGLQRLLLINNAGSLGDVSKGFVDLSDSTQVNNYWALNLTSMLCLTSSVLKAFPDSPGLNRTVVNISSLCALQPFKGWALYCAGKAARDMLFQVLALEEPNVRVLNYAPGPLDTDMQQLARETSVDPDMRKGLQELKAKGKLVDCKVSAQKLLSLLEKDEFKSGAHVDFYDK
UniProt Q9UNE7, sequence (Q9UNE7 whole entry, looked up): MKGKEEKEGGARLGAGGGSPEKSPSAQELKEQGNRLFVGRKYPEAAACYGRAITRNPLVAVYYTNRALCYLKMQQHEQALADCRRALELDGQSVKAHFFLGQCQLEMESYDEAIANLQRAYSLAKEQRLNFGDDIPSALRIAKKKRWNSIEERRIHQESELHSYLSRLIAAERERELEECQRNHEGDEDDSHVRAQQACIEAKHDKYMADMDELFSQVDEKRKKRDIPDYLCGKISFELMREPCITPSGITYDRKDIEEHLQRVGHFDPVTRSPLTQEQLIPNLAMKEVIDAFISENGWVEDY
UniProt O95926, sequence (O95926 whole entry, looked up): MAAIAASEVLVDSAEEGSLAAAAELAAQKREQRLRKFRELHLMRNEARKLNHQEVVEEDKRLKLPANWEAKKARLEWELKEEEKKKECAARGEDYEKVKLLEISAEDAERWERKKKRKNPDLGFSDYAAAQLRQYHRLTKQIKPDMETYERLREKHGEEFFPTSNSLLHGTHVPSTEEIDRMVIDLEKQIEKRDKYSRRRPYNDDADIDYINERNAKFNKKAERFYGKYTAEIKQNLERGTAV
UniProt Q8N1S5, sequence (Q8N1S5 whole entry, looked up): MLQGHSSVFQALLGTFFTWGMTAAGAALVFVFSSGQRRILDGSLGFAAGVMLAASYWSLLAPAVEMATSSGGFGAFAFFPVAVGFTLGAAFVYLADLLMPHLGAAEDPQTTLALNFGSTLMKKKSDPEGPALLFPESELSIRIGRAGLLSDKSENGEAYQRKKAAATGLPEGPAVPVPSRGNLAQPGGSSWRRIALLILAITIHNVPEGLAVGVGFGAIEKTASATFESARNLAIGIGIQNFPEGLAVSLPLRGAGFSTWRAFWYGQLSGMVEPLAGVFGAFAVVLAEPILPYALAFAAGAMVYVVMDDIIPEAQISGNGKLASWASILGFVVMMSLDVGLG
UniProt Q16637, sequence (Q16637 whole entry, looked up): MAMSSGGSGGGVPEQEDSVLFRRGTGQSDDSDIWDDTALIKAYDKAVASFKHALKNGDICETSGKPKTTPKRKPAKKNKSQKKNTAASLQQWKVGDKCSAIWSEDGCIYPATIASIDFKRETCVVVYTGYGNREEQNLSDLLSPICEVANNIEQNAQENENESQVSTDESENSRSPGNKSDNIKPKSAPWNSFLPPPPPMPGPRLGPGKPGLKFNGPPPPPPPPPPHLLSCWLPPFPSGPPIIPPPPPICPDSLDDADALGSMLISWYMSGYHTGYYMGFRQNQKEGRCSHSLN
UniProt Q96JI7, sequence (Q96JI7 whole entry, looked up): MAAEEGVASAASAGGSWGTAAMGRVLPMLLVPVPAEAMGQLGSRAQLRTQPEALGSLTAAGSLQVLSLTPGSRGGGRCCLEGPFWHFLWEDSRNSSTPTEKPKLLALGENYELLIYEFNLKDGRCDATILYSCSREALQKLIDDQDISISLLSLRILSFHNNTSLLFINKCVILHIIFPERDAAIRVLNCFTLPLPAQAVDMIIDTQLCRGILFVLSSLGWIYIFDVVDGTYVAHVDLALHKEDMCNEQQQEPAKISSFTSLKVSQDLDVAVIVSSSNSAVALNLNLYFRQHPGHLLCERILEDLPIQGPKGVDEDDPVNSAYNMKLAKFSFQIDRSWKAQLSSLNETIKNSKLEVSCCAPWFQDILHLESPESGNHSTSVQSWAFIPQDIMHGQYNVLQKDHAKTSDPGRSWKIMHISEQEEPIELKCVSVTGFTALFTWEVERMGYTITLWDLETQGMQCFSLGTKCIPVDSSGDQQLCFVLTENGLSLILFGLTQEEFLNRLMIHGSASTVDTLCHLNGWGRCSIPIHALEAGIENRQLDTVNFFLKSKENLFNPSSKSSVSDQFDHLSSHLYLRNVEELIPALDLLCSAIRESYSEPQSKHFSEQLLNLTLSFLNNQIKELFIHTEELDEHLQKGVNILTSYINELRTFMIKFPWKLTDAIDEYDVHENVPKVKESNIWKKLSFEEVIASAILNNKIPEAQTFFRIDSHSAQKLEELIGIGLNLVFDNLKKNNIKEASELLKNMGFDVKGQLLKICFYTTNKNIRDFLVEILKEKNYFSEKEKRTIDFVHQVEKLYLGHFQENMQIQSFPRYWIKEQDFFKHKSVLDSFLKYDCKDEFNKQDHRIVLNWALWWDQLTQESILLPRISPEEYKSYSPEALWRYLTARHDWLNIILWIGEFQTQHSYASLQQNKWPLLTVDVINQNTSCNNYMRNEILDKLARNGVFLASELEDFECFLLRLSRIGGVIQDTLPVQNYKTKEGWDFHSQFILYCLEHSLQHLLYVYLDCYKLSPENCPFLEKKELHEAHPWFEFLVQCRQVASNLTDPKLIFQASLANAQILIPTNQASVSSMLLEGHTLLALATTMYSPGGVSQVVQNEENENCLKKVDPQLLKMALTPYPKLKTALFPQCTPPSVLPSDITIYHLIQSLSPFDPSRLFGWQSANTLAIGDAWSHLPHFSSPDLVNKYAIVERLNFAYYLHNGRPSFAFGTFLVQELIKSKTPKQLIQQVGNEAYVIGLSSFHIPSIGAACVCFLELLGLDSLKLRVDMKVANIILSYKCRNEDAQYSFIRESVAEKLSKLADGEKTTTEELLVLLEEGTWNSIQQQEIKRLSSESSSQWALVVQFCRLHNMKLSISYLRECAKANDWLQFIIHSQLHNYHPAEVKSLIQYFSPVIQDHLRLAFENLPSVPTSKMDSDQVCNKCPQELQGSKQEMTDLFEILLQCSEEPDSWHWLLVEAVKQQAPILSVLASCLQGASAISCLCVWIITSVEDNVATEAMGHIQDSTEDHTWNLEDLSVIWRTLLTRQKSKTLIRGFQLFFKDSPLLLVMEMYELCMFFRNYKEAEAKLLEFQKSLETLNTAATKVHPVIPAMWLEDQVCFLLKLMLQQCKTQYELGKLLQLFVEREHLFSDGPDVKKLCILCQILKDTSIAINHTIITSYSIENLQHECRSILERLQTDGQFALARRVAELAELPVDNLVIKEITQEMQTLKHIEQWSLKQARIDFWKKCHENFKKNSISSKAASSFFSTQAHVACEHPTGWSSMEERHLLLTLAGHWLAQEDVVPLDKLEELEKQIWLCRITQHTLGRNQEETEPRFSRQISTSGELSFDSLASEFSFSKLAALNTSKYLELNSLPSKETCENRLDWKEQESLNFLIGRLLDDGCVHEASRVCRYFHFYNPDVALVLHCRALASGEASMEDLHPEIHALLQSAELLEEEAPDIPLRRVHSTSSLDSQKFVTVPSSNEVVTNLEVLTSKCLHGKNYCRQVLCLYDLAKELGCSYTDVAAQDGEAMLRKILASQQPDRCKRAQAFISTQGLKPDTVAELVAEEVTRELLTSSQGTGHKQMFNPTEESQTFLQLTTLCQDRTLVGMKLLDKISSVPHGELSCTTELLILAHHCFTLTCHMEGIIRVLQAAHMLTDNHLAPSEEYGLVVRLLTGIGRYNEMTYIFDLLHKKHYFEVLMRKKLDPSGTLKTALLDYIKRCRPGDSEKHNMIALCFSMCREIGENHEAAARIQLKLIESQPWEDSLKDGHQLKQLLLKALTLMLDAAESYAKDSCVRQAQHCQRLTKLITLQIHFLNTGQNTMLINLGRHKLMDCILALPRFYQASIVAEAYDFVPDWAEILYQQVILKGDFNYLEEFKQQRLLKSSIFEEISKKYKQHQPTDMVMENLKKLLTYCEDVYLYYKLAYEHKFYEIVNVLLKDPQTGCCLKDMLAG

Row | Target | log2 fold change (erlotinib) | log2 fold change [1] | log2 fold change [2] | log2 fold change [3] | log2 fold change [4] | log2 fold change [5] | log2 fold change [6] | log2 fold change [7] | log2 fold change [8] | log2 fold change (IRAK-1-4 Inhibitor I) | log2 fold change (ibrutinib) | log2 fold change [9] | log2 fold change (ralimetinib) | log2 fold change [10] | log2 fold change [11] | log2 fold change [12] | log2 fold change [13] | log2 fold change [14] | log2 fold change [15] | log2 fold change [16]
1 | SLC39A11 (UniProt Q8N1S5) | -0.093 | 0.116 | -0.047 | -0.139 | -0.071 | 0.05 | 0.062 | 0.385 (active) | 0.058 | -0.053 | -0.065 | -0.008 | -0.136 | -0.042 | -0.023 | 0.051 | 0.16 | -0.074 | -0.089 | 0.001
2 | SH3GL1 (UniProt Q99961) | -0.009 | 0.016 | -0.022 | -0.004 | -0.008 | 0.001 | -0.003 | -0.027 | 0.006 | -0.017 | -0.004 | 0 | 0.031 | 0.006 | -0.015 | -0.03 | 0.017 | 0.025 | 0.006 | -0.012
3 | SPR (UniProt P35270) | -0.027 | 0.014 | -0.021 | 0.056 | 0.049 | 1.04 (active) | 0.013 | 0.008 | -0.041 | 0.049 | 0.027 | 0.293 | 0.024 | 0 | -0.048 | -0.051 | -0.038 | -0.046 | -0.028 | 0.023
4 | STUB1 (UniProt Q9UNE7) | 0.05 | 0.024 | -0.034 | -0.022 | 0.009 | 0.003 | -0.033 | 0.013 | 0.006 | -0.018 | 0.015 | 0.011 | 0.005 | 0 | -0.018 | 0.023 | 0.032 | -0.012 | -0.001 | -0.019
5 | SPG11 (UniProt Q96JI7) | 0.05 | 0.033 | 0.005 | -0.012 | 0.333 | 0.076 | 0.025 | -0.016 | 0.019 | 0.023 | 0.077 | 0.068 | 0.049 | -0.024 | -0.011 | -0.048 | -0.063 | -0.061 | 0.098 | 0.007
6 | SMN1 (UniProt Q16637) | 0.038 | 0.009 | 0.042 | -0.075 | -0.055 | 0.096 | -0.068 | -0.046 | -0.104 | 0.02 | -0.085 | -0.028 | 0.01 | -0.01 | 0.002 | 0.001 | -0.018 | 0.018 | 0.137 | -0.045
7 | SYF2 (UniProt O95926) | 0 | 0.043 | 0.037 | -0.025 | -0.015 | 0.037 | 0.063 | -0.048 | 0 | -0.057 | 0.094 | 0.023 | -0.019 | 0.001 | -0.02 | -0.027 | -0.122 | 0.037 | 0.066 | -0.061
8 | SH3GL3 isoform 3 (UniProt Q99963) | -0.023 | -0.014 | -0.002 | -0.054 | -0.053 | -0.108 | -0.133 | 0.054 | -0.06 | -0.124 | 0.042 | -0.104 | -0.014 | 0.004 | 0.001 | -0.017 | -0.045 | 0.027 | 0.042 | -0.102
